Fam108B inh: counter-screen for RBBP9 inhibitors: inhibitors of mouse Fam108B; inhibition, % at 9.51 µM; recombinant Fam108B, FP-Rh probe fluorescence polarization; 300,000 tested, 0.33% active;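 active = inhibition above the screen mean inhibition plus 3 SD, computed separately per campaign, cut at about 18% in these data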;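 also: inhibitors lower polarization as less probe binds the enzyme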
PRMT1 inh: PRMT1 (human) inhibition, primary screen | Q99873 | recombinant PRMT1, activity-based probe fluorescence polarization | inhibition, % at 2.79 µM | 370,000 tested, 1.3% active | AID 652257;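 active = inhibition above about 21% made by adding two undisclosed values, limit read from the data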
Target sequence (Q99873 whole entry, looked up): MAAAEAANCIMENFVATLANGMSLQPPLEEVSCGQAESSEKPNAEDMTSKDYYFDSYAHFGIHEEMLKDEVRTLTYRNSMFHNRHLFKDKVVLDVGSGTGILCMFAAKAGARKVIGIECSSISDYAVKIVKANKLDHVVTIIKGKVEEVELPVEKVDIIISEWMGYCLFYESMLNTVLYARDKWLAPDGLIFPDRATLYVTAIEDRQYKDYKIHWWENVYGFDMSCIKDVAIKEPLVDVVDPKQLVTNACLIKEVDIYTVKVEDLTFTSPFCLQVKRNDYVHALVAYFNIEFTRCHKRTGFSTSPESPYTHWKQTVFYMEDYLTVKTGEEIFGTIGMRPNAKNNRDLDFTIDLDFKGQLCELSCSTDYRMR
PAD4 FP inh: inhibitors of human PAD4; inhibition, % at 6.36 µM; 330,000 tested, 0.41% active; recombinant PAD4, RCA probe fluorescence polarization;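 active = percent inhibition above a cutoff equal to the mean of all tested compounds plus 3 SD, cut at about 15% in these data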;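 also: 0% = PAD4 with RCA probe and DMSO and 100% = probe without PAD4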
TCR-CD3 inh: blocks the human TCR-CD3 interaction; AID 651800; inhibition, % at 9.4 µM; 360,000 tested, 0.37% active; TAMRA-labeled TCR probe fluorescence, biochemical; in the data active = inhibition above about 19%;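 also: recombinant mutant TCR 2C K166C tagged with TAMRA read by polarization; 0% = receptor in buffer alone and 100% = receptor with positive control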
PME-1 inh: PME-1 (human) inhibition; Q9Y570; inhibition, % at 5.9 µM; recombinant PME-1, FP-Rh probe fluorescence polarization; 320,000 tested, 0.53% active; AID 2130;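 active = inhibition above the campaign mean of all compounds plus 3 SD, cut at about 26% in these data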;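 also: competitive labeling of PME-1 active site by serine hydrolase directed probe; 0% = PME-1 with DMSO and 100% = wells lacking PME-1 enzyme; inhibitors block probe labeling so polarization falls and inhibition rises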
Target sequence (Q9Y570 whole entry, looked up): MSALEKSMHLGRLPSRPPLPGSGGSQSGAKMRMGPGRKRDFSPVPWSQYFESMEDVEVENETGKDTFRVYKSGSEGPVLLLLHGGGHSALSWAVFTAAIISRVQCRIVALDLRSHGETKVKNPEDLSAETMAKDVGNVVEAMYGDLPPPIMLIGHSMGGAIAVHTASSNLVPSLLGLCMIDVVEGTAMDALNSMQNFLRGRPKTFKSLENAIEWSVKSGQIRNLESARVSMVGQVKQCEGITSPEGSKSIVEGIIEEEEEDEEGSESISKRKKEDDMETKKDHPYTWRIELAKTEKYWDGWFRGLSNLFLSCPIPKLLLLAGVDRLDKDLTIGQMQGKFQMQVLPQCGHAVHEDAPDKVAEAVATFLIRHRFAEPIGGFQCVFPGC
SIAE primary: human SIAE inhibition, primary screen | 370,000 tested, 0.69% active | Q9HAT2 | SIAE FP-Rh probe binding, fluorescence polarization | inhibition, % at 9.66 µM;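 active = inhibition above a cutoff: mean of compounds within the control limits plus 3 SD of those, cut at about 17% in these data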;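 also: 0% = plate median of compound wells and 100% = probe without SIAE protein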
PRMT1 inh conf: confirmation of human PRMT1 inhibitors. shares compounds with PRMT1 inh. 3,300 tested, 42% active. inhibition, % at 2.79 µM. recombinant His-PRMT1, activity-based probe fluorescence polarization. AID 687036;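 active = mean inhibition across replicates above the hit cutoff derived for the earlier primary screen, cut at about 22% in these data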
* marks the source's active call; other numbers are inactive results; · = not tested or not shown. Sampled rows, rich in hits. Any-hit rate of the full collection: about 2.6%.

SMILES | Fam108B inh | PRMT1 inh | PAD4 FP inh | TCR-CD3 inh | PME-1 inh | SIAE primary | PRMT1 inh conf
COC(=O)[C@]12C=CCN1[C@@H](c1ccc(C(F)(F)F)cc1)c1c(c3ccccc3n1S(=O)(=O)c1ccc(C)cc1)C2 | · | 5.0 | · | · | · | -10.9 | ·
Cc1ccc(C(=O)Nn2c(O)c(C=C3N=c4ccccc4=N3)sc2=S)cc1 | 6.3 | 55.2* | -6.1 | 1.6 | 2.2 | -1.9 | 5.1
O=C(OCn1ncc(Cl)c(Cl)c1=O)c1ccc(F)cc1 | -6.2 | · | 14.6 | · | 7.1 | · | ·
COc1ccc(OC)c(NC(=O)CSc2nncc3ccc(OC)c(OC)c23)c1 | 5.4 | 55.5* | -0.2 | 11.0 | 2.8 | 11.4 | 3.7
COc1ccc(Cn2ccc3ccc(-c4ccc5ccn(C(=O)C6CCCCC6)c5c4)cc32)cc1 | · | 4.5 | · | · | · | -4.5 | ·
Cn1ccnc1Sc1cc(NCCCO)c([N+](=O)[O-])c2nonc12 | 0.5 | 41.7* | -7.2 | 0.8 | 2.8 | 1.9 | 26.5*
CCOc1ccc(C=NNC(=O)c2cc(-c3ccc(Cl)cc3)n[nH]2)cc1 | · | 1.6 | · | · | · | -8.4 | ·
N#Cc1cc2c(=O)n3ccccc3nc2n(Cc2ccco2)c1=NC(=O)c1ccco1 | 2.8 | 31.9* | -0.9 | 2.8 | -7.9 | -4.6 | 2.4
Cc1cc(C)c[n+](-c2[nH]c(=O)sc2/C=N/NC([S-])=Nc2ccccc2)c1 | 6.3 | 48.2* | 5.6 | 3.7 | -0.4 | -0.8 | 31.0*
COC(=O)c1cc(C)oc1C | · | 0.5 | · | · | · | 2.6 | ·
CC(=O)Nc1ccc(SCC(=O)Nc2ccc3c(c2)OCCO3)cc1 | · | 57.6* | 5.2 | 5.0 | · | 0.7 | 53.6*
O=c1ccc2cc3c4c(c2o1)CCCN4CCC3 | 4.1 | 71.7* | 4.4 | 5.7 | 0.8 | 3.9 | 66.5*
O=C(Nn1c(O)c(C=C2N=c3ccccc3=N2)sc1=S)c1cccc(Cl)c1 | 14.8 | 38.7* | -13.7 | 6.8 | -12.2 | 3.5 | 8.7
CC1CCN(c2nc(-c3ccco3)c3c(c2C#N)CC(C)(C)OC3)CC1 | -2.8 | 28.1* | -1.5 | -4.2 | -3.6 | 3.6 | 24.1*
O=C(O)c1cccnc1SC1CC(=O)N(c2ccccc2)C1=O (centres undefined) | 2.2 | 0.0 | 2.0 | 4.6 | 1.3 | 2.2 | ·
Nn1c(SCC(=O)Nc2ccccc2-c2ccccc2)nnc1-c1cc(-c2ccccc2)n[nH]1 | · | 9.1 | · | · | · | -5.7 | ·
Cc1ccc(C(=O)/C=C\C(=O)c2ccc(C)cc2)cc1 | -9.8 | 40.0* | 4.4 | 0.4 | 2.4 | -0.3 | 56.7*
Cc1c(C(c2cccc([N+](=O)[O-])c2O)c2c(C)n(C)n(-c3ccccc3)c2=O)c(=O)n(-c2ccccc2)n1C | 3.8 | 3.5 | -1.3 | -4.6 | -1.1 | 11.2 | ·
O=C(CSc1ccc([N+](=O)[O-])cc1)c1ccccc1 | · | 13.0 | · | 6.4 | · | 8.6 | ·
COc1ccccc1-n1c(SC)nc2c(sc(=S)n2-c2ccccc2)c1=O | · | 1.7 | · | 0.5 | · | -1.9 | ·
O=C(O)CN1C(=O)C2C3CC(C2C1=O)C1C(c2ccccc2)c2sc(=O)[nH]c2SC31 (centres undefined) | -0.7 | 28.9* | 1.1 | 4.7 | 2.5 | 8.7 | 28.6*
CC(C)CN(C(=O)COC(=O)CCCc1nc2ccccc2s1)c1c(N)n(Cc2ccccc2)c(=O)[nH]c1=O | -1.8 | 3.2 | -1.8 | -1.0 | 5.5 | -4.6 | ·
CCOC(=O)c1sc2cc([N+](=O)[O-])cc(SCCO)c2c1N | -1.4 | 0.1 | -4.0 | -1.7 | -7.3 | -0.7 | ·
S=c1[nH]nc(-c2ccccc2)n1/N=C/c1cccs1 | 3.6 | · | -0.2 | · | -7.6 | · | ·
CC(=O)OCCCN1CCC2(CCC(c3ccccc3)CC2)C1=O (centres undefined) | · | 2.5 | · | · | · | 1.5 | ·
SMILES | Fam108B inh | PRMT1 inh | PAD4 FP inh | TCR-CD3 inh | PME-1 inh | SIAE primary | PRMT1 inh conf
COC(=O)[C@H](C(C)C)N(CCc1cn(Cc2ccccc2)nn1)S(=O)(=O)c1ccccc1Br | · | 0.7 | · | · | · | -4.8 | ·
COC(=O)Nc1ccc(SCC(=O)c2ccc(Cl)cc2)cc1 | -3.4 | 68.9* | 9.5 | -2.6 | -4.2 | -3.6 | 55.0*
O=C(O)/C(=C\c1ccc(-c2ccc(F)cc2)o1)c1ccccc1 | · | 28.0* | · | -2.6 | · | 2.8 | 16.2
CCCCCNC(=O)C(c1ccccc1F)n1c(=O)c(-c2ccco2)nc2ccccc21 (centres undefined) | · | 30.9* | · | -5.7 | · | -21.9 | 25.5*
O=C1CC(NCCc2ccccc2)C(=O)N1CCc1ccccc1 (centres undefined) | 1.6 | 37.7* | 4.6 | 0.6 | 4.8 | 0.8 | -0.3
CNC(=S)NNC(=O)c1sccc1OCc1ccc(Cl)cc1Cl | -0.9 | -0.3 | 1.9 | -2.0 | -2.1 | 12.7 | ·
CCC[C@H]1[C@@H](NCc2ccccc2)CC[C@@]23CCCN2C(=O)CCC[C@@H]13 | · | -1.8 | · | · | · | -0.8 | ·
Cc1ccc(C)n1C(CC(=O)O)c1ccc(C#N)cc1 (centres undefined) | 1.4 | 27.0* | -1.2 | -2.0 | 1.6 | -2.2 | -0.2
Cc1cc[n+](-c2[nH]c(=O)sc2/C=N/NC([S-])=Nc2ccccc2)cc1 | 6.1 | 67.3* | -4.7 | 12.9 | 3.7 | 9.6 | 28.7*
COc1ccc2[nH]c(C)c(CCNC(=S)Nc3ccccc3C)c2c1 | 3.8 | -3.4 | -1.8 | -2.0 | 9.5 | 3.4 | ·
CNS(=O)(=O)c1cc(N)ccc1C | 6.5 | 2.3 | 1.7 | -1.7 | -0.4 | 2.2 | ·
CC1=C(C)CS(=O)N(S(=O)(=O)c2ccc(Cl)cc2)C1 (centres undefined) | -6.8 | 34.3* | -2.6 | 6.4 | -6.1 | -5.6 | 43.1*
CCOC(=O)C1(Cc2ccccc2)CCN(Cc2ccnc3ccccc23)CC1 | · | 5.6 | · | · | · | 1.8 | ·
N#Cc1c(SCc2c(Cl)cccc2Cl)nc(N)[nH]c1=S | · | 42.6* | 0.6 | -1.8 | -8.5 | 3.2 | 10.9
CC(C)(C)OC(=O)NCc1cc(F)ccc1/C=C/S(=O)(=O)NC1CCCC1 | · | -8.1 | · | · | · | -0.5 | ·
O=C(N=Nc1c(O)[nH]c2ccccc12)c1cccc(S(=O)(=O)N2CCCCC2)c1 | 0.3 | -4.1 | -1.4 | 12.6 | 4.4 | -6.2 | ·
COc1cc(/C=N/Nc2nc3ccccc3o2)cc(OC)c1O | 2.2 | 10.8 | -0.7 | -8.3 | 16.1 | 8.0 | ·
O=C1CC(N2CCC(O)CC2)C(=O)N1c1ccc(Br)cc1 (centres undefined) | 2.7 | 57.1* | 2.4 | -7.6 | -6.0 | -2.3 | 1.7
Fc1ccc(NC(=S)N2CCSC2c2cccs2)cc1 (centres undefined) | -0.2 | 53.2* | 1.5 | -6.0 | 3.4 | 6.5 | 5.8
Cc1cccc(C(=O)NN2C(=O)C3C(c4ccccc4)C=CC(c4ccccc4)C3C2=O)c1 (centres undefined) | -11.0 | 0.7 | -0.4 | -3.5 | -21.1 | -47.5 | ·
NC(=O)/C=C/C(=O)Nc1ccc(Cl)cc1 | 2.5 | 87.1* | -0.7 | 0.4 | -7.2 | -0.7 | 31.5*

Compound activity: PubChem, The Scripps Research Institute Molecular Screening Center
